An excerpt weighted towards active compounds, which were near 1.8% of everything screened.
Tb PGK inh – inhibitors of T. brucei phosphoglycerate kinase; P07378; PGK/GAPDH coupled, Kinase-Glo luminescence, 60 min; Potency, µM (doses to about 57.5 µM), without a hit: top-dose activity change, negative = inhibition, hits mostly inhibitors; 0.043% of 380,000 active; also: % is scaled to controls: 0 for no effect and ±100 for the full control effect; nearly all actives have a fitted effect of over 60% in size
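Recombinant glycosomal PGK reaction used 1,3-bisphosphoglycerate generated in-well by GAPDH (100nM final) in 100mM TEA pH 7.6, 5mM MgCl2, 0.01% Tween-20. After 60 minutes at room temperature, ATP was read by Kinase-Glo Plus luminescence end-point.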
GLP1R inv ag – GLP-1 receptor (human) inverse agonism | HEK293 GLP-1R CRE-luciferase, luminescence, 24 h; GLP-1R form is constitutively active | 1.6% of 410,000 active | Potency, µM (doses to about 38.3 µM), for the others: at the top dose activity change, negative = inhibition, usual class: inhibitors | P43220 | AID 624417; also: % is scaled to controls: 0 for no effect and ±100 for the full control effect; nearly all actives have a fitted effect of over 55% in size
Target sequence (P43220 whole entry, looked up): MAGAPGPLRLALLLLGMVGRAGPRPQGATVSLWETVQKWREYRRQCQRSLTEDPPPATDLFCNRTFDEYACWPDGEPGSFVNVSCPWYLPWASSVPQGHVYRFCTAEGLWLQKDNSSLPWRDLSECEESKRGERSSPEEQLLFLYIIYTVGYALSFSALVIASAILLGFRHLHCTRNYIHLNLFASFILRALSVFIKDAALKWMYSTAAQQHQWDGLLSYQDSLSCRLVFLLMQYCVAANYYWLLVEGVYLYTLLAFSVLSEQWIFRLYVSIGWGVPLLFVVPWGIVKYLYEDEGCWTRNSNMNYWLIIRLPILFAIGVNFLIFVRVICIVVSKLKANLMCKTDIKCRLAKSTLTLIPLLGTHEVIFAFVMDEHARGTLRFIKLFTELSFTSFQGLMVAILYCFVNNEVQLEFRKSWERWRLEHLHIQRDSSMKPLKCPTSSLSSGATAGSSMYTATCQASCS
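Using stably transfected HEK293 (constitutively active GLP-1R, cAMP-luciferase reporter), compounds were incubated 24 hr and luciferase measured by luminescence.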
Tb PFK inh-1 – inhibitors of T. brucei phosphofructokinase; AID 485367; T. brucei PFK, ADP-Glo luminescence; 0.17% of 330,000 active; Potency, µM (doses to about 57.5 µM), inactives show at the top dose activity, negative = inhibition, most hits filed as inhibitors;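 also: 0% = uninhibited 1x PFK enzyme wells and -100% = no-enzyme wells; nearly all actives have a fitted effect of over 60% in size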
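Luminescent ADP detection (ADP-Glo, two-step: ATP depletion then ADP-to-ATP conversion for luciferase) reported PFK activity after 45 min room-temperature reaction of 1.25 nM enzyme with 0.5 mM F6P and 0.1 mM ATP at pH 8.0.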
Pin1 inh – inhibitors of human Pin1 | Q13526 | Pin1 FP peptide displacement, HiFluor488, 10 min | 0.009% of 390,000 active | Potency, µM (doses to about 115 µM), inactives show at the top dose activity, negative = inhibition, most hits filed as inhibitors; active = well fitted inhibition curve with a large enough effect in the polarisation, with a control signal flat, not every such curve was filed as active; inconclusive = small, poorly fitted or top-dose-only effect, or effect the other way, or a change in a side signal; inactive = no such curve, though single readings can be large or run the other way; the % refers to the polarisation; also: % is scaled to controls: 0 for no effect and ±100 for the full control effect
Target sequence (Q13526 whole entry, looked up): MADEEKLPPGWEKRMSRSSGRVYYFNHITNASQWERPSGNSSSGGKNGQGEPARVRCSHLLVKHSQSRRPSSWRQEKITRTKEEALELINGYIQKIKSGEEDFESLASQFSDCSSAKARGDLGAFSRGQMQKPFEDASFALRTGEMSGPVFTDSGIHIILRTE
GLP1R ag – agonists of human GLP-1 receptor; HEK293 GLP-1R CRE-luciferase, luminescence, 4-6 h; cells express a hypersensitive GLP-1R form; Potency, µM (doses to about 45.6 µM), without a hit: at the highest dose activation, actives largely listed as activators; 0.007% of 380,000 active; AID 624172; also: % of control where 0% means no effect
HEK293 tox – cytotoxicity counter-screen for GLP-1 receptor inverse agonists | Potency, µM (titrated, usually from 38.3 µM), for the others: at the top dose activity change, negative = inhibition, most hits filed as inhibitors | HEK293 cAMP-luciferase reporter cells, luminescence, 24 h | 0.13% of 410,000 active;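 also: loss of luciferase light is scored as toxicity; % is scaled to controls: 0 for no effect and ±100 for the full control effect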
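Cells in DMEM/10% Nu serum/1% pen-strep, 1536-well format. Pre-incubated 12 h, dosed with 23 nL compound, incubated a further 24 h. Luciferase detection, 12 min at room temp, luminescence.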
TbPFK ATP – inhibits T. brucei PFK measured by ATP depletion | 47% of 1,100 active | AID 504636 | Tb PFK enzyme, ATP depletion, Kinase-Glo Plus luminescence | shares compounds with Tb PFK inh-1 | Potency, µM (series often up to 57.5 µM), for the others: top-dose inhibition; calls by dose curve; also: nearly all actives have a fitted effect of over 60% in size
Tb PFK inh-2 – T. brucei PFK enzyme inhibition, hit validation; Potency, µM (titrated, usually from 57.5 µM), inactives show at the highest dose activity change, negative = inhibition, most hits filed as inhibitors; 41% of 1,100 active; shares compounds with Tb PFK inh-1; purified T. brucei PFK, ADP-Glo luminescence, 45 min; AID 504637;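 also: plate controls were full PFK enzyme control for no effect and no enzyme control for full effect; nearly all actives have a fitted effect of over 60% in size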
* = called active by the depositor; i = inactive; ? = inconclusive; nt = no result given; [ ] = another dose, or the depositor's remark. Unless noted, calls follow the shape of the dose curve; as a rule, active = well fitted curve in the direction sought with a large enough effect; inconclusive = small, poorly fitted or top-dose-only effect, or another doubt; inactive = no such curve, though single readings can be large; an effect the other way counts as inactive or inconclusive. Potency is read from the fitted curve at half-maximal effect.

SMILES	Tb PGK inh	GLP1R inv ag	Tb PFK inh-1	Pin1 inh	GLP1R ag	HEK293 tox	TbPFK ATP	Tb PFK inh-2
CCN1/C(=C/C=C/c2oc3ccc(-c4ccccc4)cc3[n+]2CC)Oc2ccc(-c3ccccc3)cc21	-12%	?	?	-174%	-7%	?	-27%	?
O=C(Nc1ccc(Cl)c([N+](=O)[O-])c1)ONC1=NCCCCC1	-1%	-17%	?	-2%	3%	-1%	?	?
Cc1cccc(C(=O)Nc2ccc3c(c2)C(=O)NC3=O)c1	-3%	10%	?	23%	10%	-3%	?	30µM*
CC(=O)Nc1ccc(NC(=O)Cn2nc([N+](=O)[O-])c(Br)c2C)cc1	-4%	19%	12µM*	-3%	3%	-25%	19µM*	30µM*
O=C1CCC/C(=N/NC(=O)c2cc(NS(=O)(=O)c3cccs3)cc(NS(=O)(=O)c3cccs3)c2)C1	-16%	12%	?	3%	-5%	14%	21µM*	?
O=C(CCN1CCN(Cc2ccccc2)CC1)NNC(=O)Cc1ccc(Cl)c(Cl)c1	-8%	?	17µM*	3%	2%	-12%	8.5µM*	11µM*
O=[As]O[As]=O (stereo not drawn)	nt	nt	nt	nt	16%	nt	nt	nt
COCCCNC(=O)c1cc(C(=O)c2c(-c3c(Cl)cccc3Cl)noc2C)c[nH]1	-3%	?	3%	4%	10%	?	nt	nt
NC(=S)NNc1ccc(Cl)c(Cl)c1	i	-18%	19µM*	1%	2%	4%	4.8µM*	12µM*
Cc1ccc(NC(=O)c2cc(-c3cc(Cl)ccc3C)n[nH]2)cc1NS(C)(=O)=O	nt	?	nt	nt	7%	-17%	nt	nt
Cc1nnc(NC(=O)c2cc(-c3ccco3)nc3ccccc23)s1	nt	nt	?	nt	nt	nt	9.5µM*	?
Cn1c(N)c(C(=O)COC(=O)Cc2ccc(Cl)c(Cl)c2)c(=O)n(C)c1=O	1%	-3%	9.5µM*	2%	10%	-5%	6.7µM*	12µM*
CN1CCN(c2ccc([N+](=O)[O-])c(Sc3ccccn3)c2)CC1	-5%	?	0%	1%	1%	-9%	nt	nt
O=C(CCS(=O)(=O)c1ccc(Cl)cc1)Nc1cccc(S(=O)(=O)N2CCCCCC2)c1	i	?	nt	5%	-19%	-21%	nt	nt
COCCN(C(=O)COC(=O)c1cc2c(s1)CCC2)c1c(N)n(Cc2ccccc2)c(=O)[nH]c1=O	?	-4%	3.8µM*	nt	-8%	-18%	1.1µM*	1.7µM*
O=C(Cc1ccc(Br)cc1)Nc1cccc(S(=O)(=O)N2CCOCC2)c1	-8%	?	?	3%	9%	8%	?	?
CCC(=O)OCCNc1cc(Sc2nc3ccccc3[nH]2)c2nonc2c1[N+](=O)[O-]	-10%	?	?	40%	-32%	?	6µM*	9.5µM*
O=C(Cn1cnc([N+](=O)[O-])c1)Nc1ccc(F)c(Cl)c1	5%	-15%	24µM*	-1%	0%	-2%	7.6µM*	11µM*
CCN(CC)CCn1c(=N)n(CCOc2ccccc2Cl)c2ccccc21	-5%	?	nt	0%	nt	?	nt	nt
CCCC(C)c1nnc(NC(=O)c2cc(C(=O)OC)cc([N+](=O)[O-])c2)s1 (stereo not drawn)	-1%	-5%	24µM*	-1%	-8%	-4%	6.7µM*	15µM*
N#Cc1nc(-c2cccc3ccccc23)oc1NCC#CCOC(=O)c1cccs1	nt	nt	21µM*	nt	nt	nt	8.5µM*	27µM*
CC1(C)CC(=O)C2=C(C1)OC1=C(C(=O)CC(C)(C)C1)C2c1ccc(O)cc1O	3%	?	?	4%	-24%	?	1.7µM*	1.3µM*
C#C[C@]1(OC(=O)CCCCCC)CC[C@H]2C3CCC4=CC(=O)CC[C@@H]4[C@H]3CC[C@@]21C (stereo partly drawn)	nt	nt	nt	nt	-4%	nt	nt	nt
O=C(O)c1ccc(Cl)c(S(=O)(=O)Nc2ccc3cn[nH]c3c2)c1	-17%	3%	?	-11%	-1%	9%	9%	1%
Oc1cc2c(cc1O)[C@H]1c3ccc(O)c(O)c3OC[C@@]1(O)C2	?	-20%	?	-9%	3%	?	?	?
SMILES	Tb PGK inh	GLP1R inv ag	Tb PFK inh-1	Pin1 inh	GLP1R ag	HEK293 tox	TbPFK ATP	Tb PFK inh-2
O=C(O)COc1ccc(/C=N/NC(=O)c2ccc(-c3csc(Nc4ccc(Cl)cc4)n3)cc2)cc1	?	14%	?	nt	8%	6%	1.7µM*	2.4µM*
O=S(=O)(Nc1ccccc1)c1cccc2nsnc12	-10%	17%	?	-6%	6%	-10%	?	?
O=C(Cc1cccc2ccccc12)N/N=C/c1ccc2cccc(O)c2n1	-3%	-10%	2%	?	8%	?	nt	nt
Nc1c(C(=O)Nc2ccc(OC(F)(F)F)cc2)sc2nc3c(cc12)N1CCC3CC1	-5%	?	nt	-22%	nt	2%	nt	nt
Cc1c(Br)c([N+](=O)[O-])nn1CC(=O)Nc1ccc2nc3n(c(=O)c2c1)CCCC3	-8%	30%	?	-6%	0%	-5%	24µM*	?
Cc1ccc(NC(=O)C2=C(c3ccccc3)S(=O)(=O)CCS2(=O)=O)cc1	-7%	?	?	-14%	-6%	?	-25%	?
O=C(O)c1ccc(NCc2cccc(Br)c2)cc1	-4%	11%	21µM*	-7%	-1%	-11%	12µM*	24µM*
O=C(NCc1ccc(C(=O)N2CCC3(CC2)OCCO3)cc1)c1cccc(Br)c1	8%	7%	0%	-8%	0%	4%	nt	nt
CC(Nc1cc(C)cc(C)c1)=[N+](C)CCNS(=O)(=O)c1ccc(Cl)cc1	1%	?	4%	1%	2%	-15%	nt	nt
O=C(O)CSCC(=O)N(Cc1ccccc1)c1nc(-c2ccccc2)c(-c2ccccc2)s1	-16%	?	-1%	nt	-2%	-3%	nt	nt
CCNC(=O)C1CCCc2c1[nH]c1ccc(Cl)cc21 (stereo not drawn)	0%	1%[7.66 µM]	?	0%	2%	0%[7.66 µM]	12µM*	21µM*
CC(=NCCN(C)C)c1c(O)n(Cc2ccccc2)c(=O)[nH]c1=O	6%	1%	0%	10%	-6%	0%	nt	nt
O=C(NNc1nc2ccccc2s1)Nc1ccc(Cl)c(Cl)c1	i	?	?	13%	1%	2%	?	-23%
Cc1[nH]c(=S)sc1Cc1ccc(Cl)c(Cl)c1	nt	nt	19µM*	nt	nt	nt	27µM*	24µM*
Cc1c(Nc2cc(Cl)c3nonc3c2[N+](=O)[O-])c(=O)n(-c2ccccc2)n1C	1%	?	?	3%	-5%	?	?	?
